# Source: article PMC7862700, “An all-to-all approach to the identification of sequence-specific readers for epigenetic DNA modifications on cytosine”
# Legend:
# Assay in all cases: DAPPL (digital affinity profiling via proximity ligation, sequencing); 10 mM Tris-HCl pH 7.5, 50 mM NaCl, 1 mM DTT, 4% glycerol, room temperature, 30 min; GST-TFs on glutathione beads, 16-mer random dsDNA library, 0.1% formaldehyde crosslink after washing; high values mean tight binding
# FLI1 = target: T1, FLI1 (Homo sapiens, UniProt Q01543 1-452); settings: protein: recombinant; tags: N-terminal GST; dsDNA, one strand shown
# T1 sequence: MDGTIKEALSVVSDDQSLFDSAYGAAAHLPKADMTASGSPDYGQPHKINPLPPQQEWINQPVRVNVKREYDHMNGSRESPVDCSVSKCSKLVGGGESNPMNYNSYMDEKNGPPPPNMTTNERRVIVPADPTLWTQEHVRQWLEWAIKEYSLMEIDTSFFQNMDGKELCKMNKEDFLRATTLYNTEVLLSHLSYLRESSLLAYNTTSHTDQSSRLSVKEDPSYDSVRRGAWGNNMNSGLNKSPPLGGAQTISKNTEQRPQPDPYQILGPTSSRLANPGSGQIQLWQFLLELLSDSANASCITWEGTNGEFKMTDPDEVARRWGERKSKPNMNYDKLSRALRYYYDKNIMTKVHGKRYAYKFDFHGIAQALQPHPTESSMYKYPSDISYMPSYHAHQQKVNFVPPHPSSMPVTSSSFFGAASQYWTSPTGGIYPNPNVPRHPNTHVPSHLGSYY
# Outline: (§1)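 Yeast served to express human transcription factors as GST fusions, which were then captured on glutathione beads and labelled with DNA barcodes. Pooled with a tag-only sample, they were incubated with 200 nmole of a 16-mer random double-stranded DNA library for 30 min at room temperature in Tris/NaCl/DTT/glycerol buffer, washed, crosslinked with 0.1% formaldehyde, ligated by proximity, amplified by PCR and sequenced. Dividing each hexamer's read frequency for a factor by its frequency for the tag-only sample gives the binding signal.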
# ELK1 = target: T2, ELK1 (Homo sapiens, UniProt P19419 1-428); settings: protein: recombinant; tags: N-terminal GST; dsDNA, one strand shown
# T2 sequence: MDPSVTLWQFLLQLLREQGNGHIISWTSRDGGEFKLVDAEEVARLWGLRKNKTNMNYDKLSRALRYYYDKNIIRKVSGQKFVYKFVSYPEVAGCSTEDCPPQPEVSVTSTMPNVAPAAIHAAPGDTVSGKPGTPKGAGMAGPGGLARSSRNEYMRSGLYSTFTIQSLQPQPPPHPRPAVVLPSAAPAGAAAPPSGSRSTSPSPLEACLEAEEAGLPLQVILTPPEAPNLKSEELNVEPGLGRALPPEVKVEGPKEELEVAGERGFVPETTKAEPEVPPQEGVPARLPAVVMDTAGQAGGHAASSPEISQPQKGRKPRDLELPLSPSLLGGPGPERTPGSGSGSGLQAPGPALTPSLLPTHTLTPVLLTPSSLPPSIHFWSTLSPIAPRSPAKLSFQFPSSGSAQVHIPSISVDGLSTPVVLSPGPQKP
# Outline: as §1
# GABPA = target: T3, GABPA (Homo sapiens, UniProt Q06546 1-454); settings: protein: recombinant; tags: N-terminal GST; dsDNA, one strand shown
# T3 sequence: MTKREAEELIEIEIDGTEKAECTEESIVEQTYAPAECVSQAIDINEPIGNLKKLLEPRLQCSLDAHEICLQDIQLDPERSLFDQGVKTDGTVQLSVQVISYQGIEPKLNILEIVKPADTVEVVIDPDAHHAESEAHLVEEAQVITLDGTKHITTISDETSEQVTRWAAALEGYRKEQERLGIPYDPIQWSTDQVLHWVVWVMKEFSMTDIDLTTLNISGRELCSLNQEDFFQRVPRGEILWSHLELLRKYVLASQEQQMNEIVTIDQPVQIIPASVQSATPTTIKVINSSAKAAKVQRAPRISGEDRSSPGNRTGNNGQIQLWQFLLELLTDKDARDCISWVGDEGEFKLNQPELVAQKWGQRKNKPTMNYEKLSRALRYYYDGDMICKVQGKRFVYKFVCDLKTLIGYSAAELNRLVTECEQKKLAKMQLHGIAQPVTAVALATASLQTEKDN
# Outline: as §1
# ERG = target: T4, ERG (Homo sapiens, UniProt P11308 1-479); settings: protein: recombinant; tags: N-terminal GST; dsDNA, one strand shown
# T4 sequence: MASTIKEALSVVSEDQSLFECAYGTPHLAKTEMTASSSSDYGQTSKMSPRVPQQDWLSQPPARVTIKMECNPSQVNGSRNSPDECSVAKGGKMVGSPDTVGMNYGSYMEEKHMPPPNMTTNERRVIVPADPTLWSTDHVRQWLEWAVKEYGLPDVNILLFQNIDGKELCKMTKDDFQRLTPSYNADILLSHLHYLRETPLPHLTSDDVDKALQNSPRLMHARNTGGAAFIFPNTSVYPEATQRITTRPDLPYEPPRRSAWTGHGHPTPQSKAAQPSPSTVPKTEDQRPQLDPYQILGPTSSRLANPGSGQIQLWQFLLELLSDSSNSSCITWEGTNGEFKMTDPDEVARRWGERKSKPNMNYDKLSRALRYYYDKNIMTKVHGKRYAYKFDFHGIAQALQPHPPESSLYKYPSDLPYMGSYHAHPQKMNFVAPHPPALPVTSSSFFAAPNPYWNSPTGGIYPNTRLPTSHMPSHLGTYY
# Outline: as §1
# ELF1 = ELF1 (Homo sapiens, UniProt P32519 1-619); settings: protein: recombinant; tags: N-terminal GST; dsDNA, one strand shown
# Outline: as §1
# EHF = target: T5, EHF (Homo sapiens, UniProt Q9NZC4 1-300); settings: protein: recombinant; tags: N-terminal GST; dsDNA, one strand shown
# T5 sequence: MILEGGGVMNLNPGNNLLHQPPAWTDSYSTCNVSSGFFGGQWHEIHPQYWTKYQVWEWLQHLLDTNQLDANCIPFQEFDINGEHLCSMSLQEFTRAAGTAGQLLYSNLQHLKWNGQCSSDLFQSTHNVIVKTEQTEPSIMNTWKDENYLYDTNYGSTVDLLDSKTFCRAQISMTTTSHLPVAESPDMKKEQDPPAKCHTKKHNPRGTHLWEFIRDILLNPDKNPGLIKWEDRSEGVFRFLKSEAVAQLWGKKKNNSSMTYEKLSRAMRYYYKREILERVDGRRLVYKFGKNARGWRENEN
# Outline: as §1
# SPI1 = SPI1 (Homo sapiens, UniProt P17947 1-270); settings: protein: recombinant; tags: N-terminal GST; dsDNA, one strand shown
# Outline: as §1
# SPIB = SPIB (Homo sapiens, UniProt Q01892 1-262); settings: protein: recombinant; tags: N-terminal GST; dsDNA, one strand shown
# Outline: as §1
# ELK3 = target: T6, ELK3 (Homo sapiens, UniProt P41970 1-407); settings: protein: recombinant; tags: N-terminal GST; dsDNA, one strand shown
# T6 sequence: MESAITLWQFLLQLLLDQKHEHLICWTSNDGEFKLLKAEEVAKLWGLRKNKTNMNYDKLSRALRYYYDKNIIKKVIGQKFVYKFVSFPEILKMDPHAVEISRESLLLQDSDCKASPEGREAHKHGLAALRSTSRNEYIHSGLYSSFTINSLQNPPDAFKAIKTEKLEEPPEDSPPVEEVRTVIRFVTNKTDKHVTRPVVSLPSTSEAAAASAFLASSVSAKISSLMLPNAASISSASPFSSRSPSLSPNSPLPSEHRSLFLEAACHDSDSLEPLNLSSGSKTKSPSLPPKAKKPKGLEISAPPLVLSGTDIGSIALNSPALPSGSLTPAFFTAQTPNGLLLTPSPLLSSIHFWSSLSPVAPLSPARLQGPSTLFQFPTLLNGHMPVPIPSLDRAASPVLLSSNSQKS
# Outline: as §1
# FEV = target: T7, FEV (Homo sapiens, UniProt Q99581 1-238); settings: protein: recombinant; tags: N-terminal GST; dsDNA, one strand shown
# T7 sequence: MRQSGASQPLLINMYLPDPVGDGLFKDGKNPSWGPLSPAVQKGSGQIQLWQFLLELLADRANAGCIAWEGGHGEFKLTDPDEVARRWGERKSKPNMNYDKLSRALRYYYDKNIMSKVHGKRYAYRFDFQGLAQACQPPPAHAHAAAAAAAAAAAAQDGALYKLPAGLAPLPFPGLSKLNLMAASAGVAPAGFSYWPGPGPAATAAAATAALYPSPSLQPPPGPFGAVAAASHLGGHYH
# Outline: as §1
# ETV5 = ETV5 (Homo sapiens, UniProt P41161 1-510); settings: protein: recombinant; tags: N-terminal GST; dsDNA, one strand shown
# Outline: as §1
# HSF1 = HSF1 (Homo sapiens, UniProt Q00613 1-529); settings: protein: recombinant; tags: N-terminal GST; chain copies: 3; dsDNA, one strand shown
# Outline: as §1
# SPIC = target: T8, SPIC (Homo sapiens, UniProt Q8N5J4 1-248); settings: protein: recombinant; tags: N-terminal GST; dsDNA, one strand shown
# T8 sequence: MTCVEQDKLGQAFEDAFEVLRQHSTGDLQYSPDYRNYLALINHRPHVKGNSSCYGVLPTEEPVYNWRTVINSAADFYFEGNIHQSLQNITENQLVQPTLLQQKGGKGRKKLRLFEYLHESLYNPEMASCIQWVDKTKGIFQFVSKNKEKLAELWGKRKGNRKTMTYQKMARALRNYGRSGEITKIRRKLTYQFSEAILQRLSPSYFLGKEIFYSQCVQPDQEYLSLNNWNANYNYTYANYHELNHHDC
# Outline: as §1
# ELF4 = ELF4 (Homo sapiens, UniProt Q99607 1-663); settings: protein: recombinant; tags: N-terminal GST; dsDNA, one strand shown
# Outline: as §1
# ELK4 = target: T9, ELK4 (Homo sapiens, UniProt P28324-2 1-405); settings: protein: recombinant; tags: N-terminal GST; dsDNA, one strand shown
# T9 sequence: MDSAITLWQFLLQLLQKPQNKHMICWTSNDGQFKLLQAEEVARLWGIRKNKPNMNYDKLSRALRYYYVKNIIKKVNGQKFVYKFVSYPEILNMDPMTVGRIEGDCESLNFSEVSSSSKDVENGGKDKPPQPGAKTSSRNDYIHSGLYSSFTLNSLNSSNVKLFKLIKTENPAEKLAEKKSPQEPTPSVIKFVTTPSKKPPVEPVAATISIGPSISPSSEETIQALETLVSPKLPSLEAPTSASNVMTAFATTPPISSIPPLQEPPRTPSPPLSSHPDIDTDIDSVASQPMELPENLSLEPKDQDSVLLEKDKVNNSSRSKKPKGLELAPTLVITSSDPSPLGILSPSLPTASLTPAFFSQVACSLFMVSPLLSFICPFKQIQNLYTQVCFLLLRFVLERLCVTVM
# Outline: as §1
# ETV2 = target: T10, ETV2 (Homo sapiens, UniProt O00321 1-342); settings: protein: recombinant; tags: N-terminal GST; dsDNA, one strand shown
# T10 sequence: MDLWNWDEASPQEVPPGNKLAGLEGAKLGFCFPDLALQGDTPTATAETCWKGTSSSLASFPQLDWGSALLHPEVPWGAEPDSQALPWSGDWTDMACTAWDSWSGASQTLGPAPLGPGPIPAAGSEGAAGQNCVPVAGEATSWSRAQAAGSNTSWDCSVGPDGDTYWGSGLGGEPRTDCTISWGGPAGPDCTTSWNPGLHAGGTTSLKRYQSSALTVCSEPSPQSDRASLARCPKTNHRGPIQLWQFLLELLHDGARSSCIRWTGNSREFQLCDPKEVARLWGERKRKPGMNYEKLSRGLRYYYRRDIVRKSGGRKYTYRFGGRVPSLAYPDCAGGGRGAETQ
# Outline: as §1
# ELF3 = target: T11, ELF3 (Homo sapiens, UniProt P78545 1-371); settings: protein: recombinant; tags: N-terminal GST; dsDNA, one strand shown
# T11 sequence: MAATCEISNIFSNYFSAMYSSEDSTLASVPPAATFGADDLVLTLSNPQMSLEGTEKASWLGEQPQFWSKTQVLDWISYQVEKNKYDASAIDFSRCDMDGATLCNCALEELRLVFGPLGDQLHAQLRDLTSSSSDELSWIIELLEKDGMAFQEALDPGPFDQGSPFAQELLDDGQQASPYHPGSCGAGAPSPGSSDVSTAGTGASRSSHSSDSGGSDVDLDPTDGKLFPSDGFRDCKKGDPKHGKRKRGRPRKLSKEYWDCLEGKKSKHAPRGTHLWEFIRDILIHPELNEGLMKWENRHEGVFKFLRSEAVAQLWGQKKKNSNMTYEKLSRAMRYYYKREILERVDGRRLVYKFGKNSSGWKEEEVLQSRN
# Outline: as §1
# CRX = CRX (Homo sapiens, UniProt O43186 1-299); settings: protein: recombinant; tags: N-terminal GST; dsDNA, one strand shown
# Outline: as §1
# ETV1 = ETV1 (Homo sapiens, UniProt P50549 1-477); settings: protein: recombinant; tags: N-terminal GST; dsDNA, one strand shown
# Outline: as §1
# Sequence of SPIB (Q01892 whole entry): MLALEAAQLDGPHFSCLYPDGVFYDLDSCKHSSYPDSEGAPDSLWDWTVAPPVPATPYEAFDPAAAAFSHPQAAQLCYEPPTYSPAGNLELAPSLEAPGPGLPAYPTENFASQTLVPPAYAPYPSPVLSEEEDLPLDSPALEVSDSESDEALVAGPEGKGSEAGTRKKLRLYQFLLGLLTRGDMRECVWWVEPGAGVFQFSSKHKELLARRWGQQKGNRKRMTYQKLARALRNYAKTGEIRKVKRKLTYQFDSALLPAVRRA
# Sequence of HSF1 (Q00613 whole entry): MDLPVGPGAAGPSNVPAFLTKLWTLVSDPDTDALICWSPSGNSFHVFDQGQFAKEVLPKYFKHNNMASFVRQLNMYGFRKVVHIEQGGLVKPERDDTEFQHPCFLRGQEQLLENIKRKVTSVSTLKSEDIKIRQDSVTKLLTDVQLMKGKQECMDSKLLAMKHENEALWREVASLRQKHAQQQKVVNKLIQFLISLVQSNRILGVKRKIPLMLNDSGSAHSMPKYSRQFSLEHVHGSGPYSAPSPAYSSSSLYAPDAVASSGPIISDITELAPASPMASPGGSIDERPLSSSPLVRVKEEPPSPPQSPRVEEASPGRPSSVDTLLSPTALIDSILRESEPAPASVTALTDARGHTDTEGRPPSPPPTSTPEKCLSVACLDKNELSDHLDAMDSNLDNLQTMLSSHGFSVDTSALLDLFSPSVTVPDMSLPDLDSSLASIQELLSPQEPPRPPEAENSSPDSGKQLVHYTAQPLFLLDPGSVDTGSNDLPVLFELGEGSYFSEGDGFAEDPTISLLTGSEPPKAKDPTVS
# Sequence of ELF1 (P32519 whole entry): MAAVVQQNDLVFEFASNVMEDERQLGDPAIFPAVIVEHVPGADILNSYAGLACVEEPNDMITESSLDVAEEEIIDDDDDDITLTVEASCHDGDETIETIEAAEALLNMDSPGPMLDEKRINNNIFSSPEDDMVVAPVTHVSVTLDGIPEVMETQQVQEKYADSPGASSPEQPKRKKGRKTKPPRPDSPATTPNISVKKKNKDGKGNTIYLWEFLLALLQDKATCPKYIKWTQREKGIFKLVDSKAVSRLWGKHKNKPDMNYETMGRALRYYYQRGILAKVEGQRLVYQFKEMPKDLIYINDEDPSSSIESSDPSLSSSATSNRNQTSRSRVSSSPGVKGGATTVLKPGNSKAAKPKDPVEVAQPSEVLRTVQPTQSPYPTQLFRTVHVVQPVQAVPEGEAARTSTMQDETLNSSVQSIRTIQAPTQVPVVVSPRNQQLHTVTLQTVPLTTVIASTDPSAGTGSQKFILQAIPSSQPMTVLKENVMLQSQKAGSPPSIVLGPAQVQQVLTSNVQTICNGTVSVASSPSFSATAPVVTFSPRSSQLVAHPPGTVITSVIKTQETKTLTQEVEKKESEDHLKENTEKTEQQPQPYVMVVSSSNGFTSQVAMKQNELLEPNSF
# Sequence of ETV5 (P41161 whole entry): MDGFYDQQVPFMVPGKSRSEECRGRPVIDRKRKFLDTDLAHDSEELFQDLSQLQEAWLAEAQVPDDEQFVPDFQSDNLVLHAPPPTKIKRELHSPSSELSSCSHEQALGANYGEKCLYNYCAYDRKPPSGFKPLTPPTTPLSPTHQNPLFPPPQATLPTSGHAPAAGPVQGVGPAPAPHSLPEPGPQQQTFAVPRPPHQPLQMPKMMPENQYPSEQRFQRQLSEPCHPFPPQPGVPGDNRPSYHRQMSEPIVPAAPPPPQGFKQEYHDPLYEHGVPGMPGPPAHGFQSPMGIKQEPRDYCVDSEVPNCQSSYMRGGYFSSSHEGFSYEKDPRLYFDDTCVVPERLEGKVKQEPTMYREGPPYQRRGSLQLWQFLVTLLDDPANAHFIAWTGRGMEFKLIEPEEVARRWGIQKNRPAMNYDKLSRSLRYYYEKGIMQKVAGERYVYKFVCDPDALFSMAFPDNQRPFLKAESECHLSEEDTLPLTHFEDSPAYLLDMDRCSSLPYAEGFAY
# Sequence of ETV1 (P50549 whole entry): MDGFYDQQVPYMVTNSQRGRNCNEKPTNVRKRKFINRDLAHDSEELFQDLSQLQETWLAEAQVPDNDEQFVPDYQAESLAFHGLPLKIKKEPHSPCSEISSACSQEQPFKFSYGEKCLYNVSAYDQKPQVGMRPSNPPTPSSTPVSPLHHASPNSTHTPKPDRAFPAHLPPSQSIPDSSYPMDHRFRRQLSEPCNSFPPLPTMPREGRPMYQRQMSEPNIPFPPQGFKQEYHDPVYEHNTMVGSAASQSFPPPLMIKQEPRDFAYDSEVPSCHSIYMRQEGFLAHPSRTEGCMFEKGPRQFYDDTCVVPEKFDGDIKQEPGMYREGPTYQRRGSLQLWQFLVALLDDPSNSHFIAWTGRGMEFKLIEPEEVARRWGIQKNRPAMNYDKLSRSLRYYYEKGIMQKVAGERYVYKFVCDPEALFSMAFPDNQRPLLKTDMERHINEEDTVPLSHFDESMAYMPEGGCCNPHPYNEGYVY
# Sequence of CRX (O43186 whole entry): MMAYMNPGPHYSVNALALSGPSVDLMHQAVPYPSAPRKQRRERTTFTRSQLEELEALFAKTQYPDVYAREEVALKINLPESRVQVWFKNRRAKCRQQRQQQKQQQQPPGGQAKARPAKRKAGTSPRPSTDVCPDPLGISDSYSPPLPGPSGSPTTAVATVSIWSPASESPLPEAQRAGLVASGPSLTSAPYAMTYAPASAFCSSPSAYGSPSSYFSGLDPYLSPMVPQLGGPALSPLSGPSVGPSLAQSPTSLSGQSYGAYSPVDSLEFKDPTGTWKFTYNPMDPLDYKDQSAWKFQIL
# Sequence of ELF4 (Q99607 whole entry): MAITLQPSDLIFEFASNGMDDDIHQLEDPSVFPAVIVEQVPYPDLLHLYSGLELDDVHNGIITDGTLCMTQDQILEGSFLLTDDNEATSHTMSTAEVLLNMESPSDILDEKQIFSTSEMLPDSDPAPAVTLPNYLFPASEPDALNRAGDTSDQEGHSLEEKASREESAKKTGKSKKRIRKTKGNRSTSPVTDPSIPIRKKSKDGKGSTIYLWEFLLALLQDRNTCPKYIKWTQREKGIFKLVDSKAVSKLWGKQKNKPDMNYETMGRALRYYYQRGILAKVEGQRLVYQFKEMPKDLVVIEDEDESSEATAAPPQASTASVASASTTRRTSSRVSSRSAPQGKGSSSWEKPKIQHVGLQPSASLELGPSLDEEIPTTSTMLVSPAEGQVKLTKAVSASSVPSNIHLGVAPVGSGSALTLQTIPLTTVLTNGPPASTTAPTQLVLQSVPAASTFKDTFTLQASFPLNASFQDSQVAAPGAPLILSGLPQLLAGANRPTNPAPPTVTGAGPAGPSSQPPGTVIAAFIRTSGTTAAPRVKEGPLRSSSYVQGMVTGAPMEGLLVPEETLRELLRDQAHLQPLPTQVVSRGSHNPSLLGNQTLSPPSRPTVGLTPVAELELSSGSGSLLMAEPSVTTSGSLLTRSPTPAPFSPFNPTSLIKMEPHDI
sequence,measurement,setting,value
TGTTCT,binding signal,FLI1,"1.4 fold enrichment (6-mer frequency, TF over GST control)"
same,binding signal,ELK1,"1.4 fold enrichment (6-mer frequency, TF over GST control)"
same,binding signal,GABPA,"1.28 fold enrichment (6-mer frequency, TF over GST control)"
same,binding signal,ERG,"1.38 fold enrichment (6-mer frequency, TF over GST control)"
same,binding signal,ELF1,"1.39 fold enrichment (6-mer frequency, TF over GST control)"
same,binding signal,EHF,"1.4 fold enrichment (6-mer frequency, TF over GST control)"
same,binding signal,SPI1,"1.29 fold enrichment (6-mer frequency, TF over GST control)"
same,binding signal,SPIB,"1.35 fold enrichment (6-mer frequency, TF over GST control)"
same,binding signal,ELK3,"1.21 fold enrichment (6-mer frequency, TF over GST control)"
same,binding signal,FEV,"1.28 fold enrichment (6-mer frequency, TF over GST control)"
same,binding signal,ETV5,"1.32 fold enrichment (6-mer frequency, TF over GST control)"
same,binding signal,HSF1,"2.8 fold enrichment (6-mer frequency, TF over GST control)"
same,binding signal,SPIC,"1.45 fold enrichment (6-mer frequency, TF over GST control)"
same,binding signal,ELF4,"1.42 fold enrichment (6-mer frequency, TF over GST control)"
same,binding signal,ELK4,"1.3 fold enrichment (6-mer frequency, TF over GST control)"
same,binding signal,ETV2,"1.23 fold enrichment (6-mer frequency, TF over GST control)"
same,binding signal,ELF3,"1.38 fold enrichment (6-mer frequency, TF over GST control)"
same,binding signal,CRX,"1.45 fold enrichment (6-mer frequency, TF over GST control)"
same,binding signal,ETV1,"1.39 fold enrichment (6-mer frequency, TF over GST control)"
